Consider 22 compounds from PubChem BioAssay (EPA / NIEHS).

Calls of active or inactive are those of the source. Rule for the calls: active = hit-call score of the fitted dose curve at least 0.9, where 1 is the maximum; inactive = score below 0.9.

Common to all, as to settings: mRNA level, 48 h; actives raise or lower the signal
Read-out in test [1]: matrix metalloproteinase-3 (MMP3), MMP3 (gene 4314)
Put plainly: LTEA_HepaRG_MMP3: Life Technologies and Expression Analysis (LTEA) Assay for matrix metalloproteinase-3 (MMP3) using HepaRG (AID 2283519). A digest of the protocol:
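Human liver HepaRG cultures received chemicals (top concentration 100 uM, 0.5% DMSO) for 48 h in duplicate. MMP3 mRNA induction or loss was then assessed via TaqMan qRT-PCR with housekeeping-gene normalisation.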

Read-out in test [2]: Paternally Expressed 10 (PEG10), PEG10 (gene 23089)
Put plainly: LTEA_HepaRG_PEG10: Life Technologies and Expression Analysis (LTEA) Assay for Paternally Expressed 10 (PEG10) using HepaRG (AID 2283520).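 For AC50: differentiated HepaRG human liver cells in serum-free induction medium with 0.5% DMSO; PEG10 transcript by qRT-PCR normalised to ACTB GAPDH and POLR2A.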 A digest of the protocol: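 qRT-PCR read-out: PEG10 mRNA normalised to three housekeeping genes, fitted bidirectionally against 0.5% DMSO vehicle. HepaRG cells received test chemicals for 48 h in serum-free induction medium, 8 points, top 100 uM, half-log steps.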

Read-out in test [3]: Protein phosphatase 2A (PPP2R4), PTPA (gene 5524)
The test can be described thus: LTEA_HepaRG_PPP2R4: Life Technologies and Expression Analysis (LTEA) Assay for Protein phosphatase 2A (PPP2R4) using HepaRG (AID 2283522). In a few lines:
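HepaRG, 48 h exposure, 8-pt half-log series from 100 uM, 0.5% DMSO vehicle, duplicates. Readout: PPP2R4 mRNA, Fluidigm qRT-PCR, housekeeping-normalized. Bidirectional curve fit vs DMSO baseline.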

Read-out in test [4]: Phosphatase and tensin (PTEN), PTEN (gene 5728)
Put plainly: LTEA_HepaRG_PTEN: Life Technologies and Expression Analysis (LTEA) Assay for Phosphatase and tensin (PTEN) using HepaRG (AID 2283523). In a few lines: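 Expression of PTEN is quantified in the human liver line HepaRG following two days of dosing (top concentration 100 uM, half-log dilutions, 0.5% DMSO). Values derive from bidirectional curve fitting relative to DMSO controls.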

Read-out in test [5]: Pyruvate Dehydrogenase Kinase 4 (PDK4), PDK4 (gene 5166)
Put plainly: LTEA_HepaRG_PDK4: Life Technologies and Expression Analysis (LTEA) Assay for Pyruvate Dehydrogenase Kinase 4 (PDK4) using HepaRG (AID 2283525). A digest of the protocol:
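Eight-point, half-log concentration series (max 100 uM, 0.5% DMSO) applied to differentiated HepaRG cells for 48 h in duplicate. Endpoint: PDK4 mRNA induction or repression by qRT-PCR against DMSO baseline.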

Read-out in test [6]: NAD(P)H dehydrogenase [quinone] 1 (NQO1), NQO1 (gene 1728)
Put plainly: LTEA_HepaRG_NQO1: Life Technologies and Expression Analysis (LTEA) Assay for NAD(P)H dehydrogenase [quinone] 1 (NQO1) using HepaRG (AID 2283526). In a few lines: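 qRT-PCR read-out (Fluidigm TaqMan), normalized to three housekeeping genes, after 48 h chemical exposure of HepaRG cells. Concentrations: eight points, top 100 uM, half-log steps, 0.5% DMSO vehicle. Gain or loss of signal fitted relative to DMSO.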

Read-out in test [7]: Nuclear factor erythroid 2-related factor 2 (Homo sapiens) (UniProt Q16236)
Put plainly: LTEA_HepaRG_NFE2L2: Life Technologies and Expression Analysis (LTEA) Assay for Nuclear factor erythroid 2-related factor 2 (NFE2L2) Transcription Factor using HepaRG (AID 2283527).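 For outcome: TaqMan qRT-PCR transcript level normalised to ACTB GAPDH and POLR2A housekeeping genes.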 A digest of the protocol: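 Human liver HepaRG line treated in duplicate for 48 h with an eight-point series topping at 100 uM. Gene expression of NFE2L2 by qRT-PCR, bidirectionally fitted against the vehicle control.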

Read-out in test [8]: Signal transducer and activator of transcription 3 (Homo sapiens) (UniProt P40763)
Put plainly: LTEA_HepaRG_STAT3: Life Technologies and Expression Analysis (LTEA) Assay for Signal transducer and activator of transcription (STAT3) using HepaRG (AID 2283529). In a few lines: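 In this transcriptional endpoint, HepaRG cultures receive test chemicals at up to 100 uM for 48 h, tested in duplicate. STAT3 mRNA is normalized to ACTB, GAPDH and POLR2A.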

Sequence of Signal transducer and activator of transcription 3 (Homo sapiens) (P40763 whole entry, looked up): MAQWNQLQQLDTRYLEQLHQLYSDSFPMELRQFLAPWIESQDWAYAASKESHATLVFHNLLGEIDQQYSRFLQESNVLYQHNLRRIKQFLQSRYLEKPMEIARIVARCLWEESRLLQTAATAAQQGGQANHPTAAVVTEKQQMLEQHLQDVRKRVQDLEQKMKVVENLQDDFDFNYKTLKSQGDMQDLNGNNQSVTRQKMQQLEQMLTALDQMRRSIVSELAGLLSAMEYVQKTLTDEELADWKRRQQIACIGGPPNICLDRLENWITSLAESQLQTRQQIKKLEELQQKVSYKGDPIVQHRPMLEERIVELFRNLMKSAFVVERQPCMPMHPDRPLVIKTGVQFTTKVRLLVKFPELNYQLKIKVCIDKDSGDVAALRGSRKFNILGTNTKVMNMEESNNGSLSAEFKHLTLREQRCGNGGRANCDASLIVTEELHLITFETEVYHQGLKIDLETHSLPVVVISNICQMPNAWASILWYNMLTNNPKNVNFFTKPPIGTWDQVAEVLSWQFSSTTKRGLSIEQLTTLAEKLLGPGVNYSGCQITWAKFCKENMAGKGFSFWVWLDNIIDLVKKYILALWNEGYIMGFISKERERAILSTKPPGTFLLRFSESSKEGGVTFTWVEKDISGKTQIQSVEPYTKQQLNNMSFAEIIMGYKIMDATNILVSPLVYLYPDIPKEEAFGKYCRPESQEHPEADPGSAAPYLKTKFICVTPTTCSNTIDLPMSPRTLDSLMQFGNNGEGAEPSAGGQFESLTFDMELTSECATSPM
Sequence of Nuclear factor erythroid 2-related factor 2 (Homo sapiens) (Q16236 whole entry, looked up): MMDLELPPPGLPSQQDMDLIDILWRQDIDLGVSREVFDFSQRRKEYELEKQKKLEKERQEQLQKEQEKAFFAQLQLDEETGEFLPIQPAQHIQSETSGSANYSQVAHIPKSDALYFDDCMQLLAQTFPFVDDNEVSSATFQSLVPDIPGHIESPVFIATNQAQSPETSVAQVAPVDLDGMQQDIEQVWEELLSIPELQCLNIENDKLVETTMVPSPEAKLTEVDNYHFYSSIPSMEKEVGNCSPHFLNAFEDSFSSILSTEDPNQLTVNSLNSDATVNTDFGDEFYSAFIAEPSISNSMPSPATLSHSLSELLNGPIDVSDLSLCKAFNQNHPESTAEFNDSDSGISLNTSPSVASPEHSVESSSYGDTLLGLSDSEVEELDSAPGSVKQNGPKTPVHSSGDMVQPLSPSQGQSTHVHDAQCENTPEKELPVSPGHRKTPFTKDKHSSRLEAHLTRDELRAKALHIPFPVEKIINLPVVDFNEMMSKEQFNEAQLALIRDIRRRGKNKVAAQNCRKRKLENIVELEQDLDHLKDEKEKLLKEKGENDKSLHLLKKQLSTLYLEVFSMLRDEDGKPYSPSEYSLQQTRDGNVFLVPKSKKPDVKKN

On to `CCCN(CCC)c1c([N+](=O)[O-])cc(C(C)C)cc1[N+](=O)[O-]`, for which the outcome in test [1], in test [3], in test [4], in test [6], in test [7] and in test [8] was inactive. In addition, the AC50 in test [2] was 43.3 µM (active); in test [5] it was 20.9 µM (active).
As for `OCC1CO1` (stereo not drawn), the outcome in test [1], in test [2], in test [3], in test [4], in test [5] and in test [6] was inactive. The outcome in test [7] and in test [8] was inactive.
For the compound `CCOP(=S)(OCC)SCSCC`, the call in test [1], in test [2], in test [3], in test [4], in test [5] and in test [6] was inactive. Also, the result in test [7] and in test [8] was inactive.
As for `Cc1ccc([N+](=O)[O-])cc1C`, the compound was called inactive in test [1], in test [2], in test [3], in test [4], in test [5] and in test [6]. For the same compound, the outcome in test [7] and in test [8] was inactive.
Turning to `CN(C)C(=O)Cl`, the compound was called inactive in test [1], in test [2], in test [3], in test [4], in test [5] and in test [6]. Moreover, the result in test [7] and in test [8] was inactive.
As for `CC(Cc1ccc(OCC(=O)O)cc1)NCC(O)c1csc(C(F)(F)F)n1` (stereo not drawn), the outcome in test [1], in test [3], in test [4], in test [5], in test [6] and in test [7] was inactive. Also, the result in test [8] was inactive. Besides, in test [2], the AC50 was 0.0862 µM (active).
As for `ClC(Cl)c1ccccc1`, the outcome in test [1], in test [2], in test [3], in test [4], in test [5] and in test [6] was inactive. The result in test [7] and in test [8] was inactive.
With `Cc1ccc(N)cc1N`, the result in test [1], in test [2], in test [3], in test [4], in test [6] and in test [7] was inactive. In addition, in test [8], the outcome was inactive. The AC50 in test [5] was 36.3 µM (active).
On to `CCCCCCCc1ccc(O)cc1`, for which the result in test [1], in test [2], in test [3], in test [4], in test [5] and in test [6] was inactive. Further, the call in test [7] and in test [8] was inactive.
Regarding `Cc1cccc(N)c1`, the compound was called inactive in test [1], in test [2], in test [3], in test [4], in test [5] and in test [6]. The call in test [7] and in test [8] was inactive.
Consider `CCCCc1ccccc1`, for which the result in test [1], in test [2], in test [3], in test [4], in test [5] and in test [6] was inactive. Moreover, the outcome in test [7] and in test [8] was inactive.
Regarding `CCOC(=O)c1ccccc1C(=O)OCC`, the call in test [1], in test [2], in test [3], in test [4], in test [5] and in test [6] was inactive. Moreover, the compound was called inactive in test [7] and in test [8].
As for `CC(C)(C)c1ccc(O)cc1`, the call in test [1], in test [2], in test [3], in test [4], in test [5] and in test [6] was inactive. Also, the compound was called inactive in test [8].
On to `Cc1ccc(O)cc1C`, for which the compound was called inactive in test [1], in test [2], in test [3], in test [4], in test [5] and in test [6]. Further, the result in test [8] was inactive.
With `O=P(Oc1ccccc1)(Oc1ccccc1)Oc1ccccc1`, the compound was called inactive in test [1], in test [2], in test [3], in test [4], in test [6] and in test [8]. Moreover, the AC50 in test [5] was 28.4 µM (active); in test [7], 21.2 µM (active).
As for `CCN(CC)c1ccccc1`, the outcome in test [1], in test [2], in test [3], in test [4], in test [5] and in test [6] was inactive. Also, the compound was called inactive in test [7] and in test [8].
Turning to `Nc1cc2c3c(c1)C(c1ccccc1)=N[C@@H](NC(=O)c1cccnc1)C(=O)N3CC2`, the compound was classed as inactive in test [1], in test [2], in test [3], in test [4], in test [5] and in test [6]. Besides, the compound was called inactive in test [7] and in test [8].
For the compound `CCOc1ccc(C(C)(C)COCc2cccc(Oc3ccccc3)c2)cc1`, the result in test [1], in test [2], in test [3], in test [4], in test [5] and in test [6] was inactive. Besides, the compound was classed as inactive in test [7] and in test [8].
As to `c1nc[nH]n1`, the figures for the AC50 in test [1] and in test [6] were 0.0899 µM (active) and 0.106 µM (active), respectively. Moreover, the result in test [2], in test [3], in test [4], in test [5], in test [7] and in test [8] was inactive.
Regarding `CCOP(=S)(Oc1ccc([N+](=O)[O-])cc1)c1ccccc1` (stereo not drawn), the outcome in test [1], in test [2], in test [3], in test [5] and in test [8] was inactive. In addition, the half-maximal activity concentration (AC50) is 0.0422 µM (active) in test [4] and 37.9 µM (active) in test [7].
On to `[N-]=[N+]=[N-]`, for which the result in test [1], in test [2], in test [3], in test [4], in test [6] and in test [7] was inactive. Further, the compound was classed as inactive in test [8]. For the same compound, in test [5], the AC50 was 71.7 µM (active).
With `CCC(C)(C)c1ccc(O)cc1`, the outcome in test [1], in test [2], in test [3], in test [4], in test [5] and in test [6] was inactive. The call in test [7] and in test [8] was inactive.

A word on the AC50: it is the concentration giving half of the maximal activity seen.
